Measurements: PubChem BioAssay AID1650 (Southern Research Specialized Biocontainment Screening …, 2009)
Measured potencies and affinities stand elsewhere. Calls of active or inactive are those of the source. The rule behind the calls is not given here.

Assay: host cell cytotoxicity of antiviral hits, dose response, cytotoxicity control for West Nile virus antiviral project, secondary assay (AID 1650)
Conditions: Mammalian host cell viability, cytotoxicity counter-screen; series mostly up to 20 µM; viability: at the top concentration

Structure (SMILES)	viability
CN(C)CCN(CC1CCCN(Cc2ccccc2F)C1)C(=O)Cc1ccc(F)c(F)c1 (centres undefined)	89.5% (inactive)
CCN(CC)c1nc2c(C)cccn2c(=O)c1C=C1C(=O)NC(=O)NC1=O	93.5% (inactive)
CC(C)c1oc(=O)cc2c1[C@@H](O)[C@H]1OC(=O)[C@@]3(C)CC[C@@H](O)[C@@]2(C)C13 (some centres undefined)	86.6% [at 10 µM] (inactive)
O=C1/C(=C\c2ccccc2)C2OCC=C3CN4CCC56c7ccccc7N1C5C2C3CC46 (centres undefined)	78.2% (inactive)
O=c1c2ccccc2nc(/C=C/c2ccccc2O)n1-c1ccccc1O	75.6% (inactive)
c1ccc2c(c1)Sc1ccccc1N2CC1CN2CCC1CC2 (centres undefined)	87% [at 10 µM] (inactive)
Cc1ccc2c(c1)[C@@H]1CN(C)CC[C@@H]1N2C(=O)Nc1cccc(C(F)(F)F)c1	81.5% [at 10 µM] (inactive)
O=C(N/N=C/c1c(O)n(CCc2ccccc2)c(=O)[nH]c1=O)c1ccccc1O	95.3% (inactive)
CC(C)c1oc(=O)cc2c1[C@@H](O)[C@H]1OC(=O)[C@@]3(C)C[C@@H](O)[C@@H](O)[C@@]2(C)C13 (some centres undefined)	92.9% [at 10 µM] (inactive)
